PubChem BioAssay AID1259400 (National Center for Advancing Translational Sciences (NCATS), 2018)
Where “and” joins values, the source holds several entries; their conditions need not be identical. Equal entries are not always repeated. Screen size: about 350,000 compounds; about 2,100 (0.6%) were called active. Inconclusive results (about 1%) are left out. The sample holds actives, similar compounds and a random draw of the others, so the mix is not that of the screen.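 The calls were made as follows: active = activity change of -60% or lower, but not beyond a set lower limit; inconclusive = change between -60% and -40%, or beyond the set limit; inactive = change above -40%.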 Some compounds were tested as several samples or in several runs, with calls that do not always agree.

Each compound was assayed against Relaxin receptor 1 (Homo sapiens) (UniProt Q9HBX9) (assay: qHTS Assay for Antagonists of the Relaxin Receptor RXFP1). Conditions: HEK293-RXFP1, relaxin-stimulated cAMP HTRF, 30 min; at 57.5 µM; stronger effect = lower value.
% is scaled to controls: 0 for no effect and ±100 for the full control effect.

Sequence of Relaxin receptor 1 (Homo sapiens) (Q9HBX9 whole entry, looked up): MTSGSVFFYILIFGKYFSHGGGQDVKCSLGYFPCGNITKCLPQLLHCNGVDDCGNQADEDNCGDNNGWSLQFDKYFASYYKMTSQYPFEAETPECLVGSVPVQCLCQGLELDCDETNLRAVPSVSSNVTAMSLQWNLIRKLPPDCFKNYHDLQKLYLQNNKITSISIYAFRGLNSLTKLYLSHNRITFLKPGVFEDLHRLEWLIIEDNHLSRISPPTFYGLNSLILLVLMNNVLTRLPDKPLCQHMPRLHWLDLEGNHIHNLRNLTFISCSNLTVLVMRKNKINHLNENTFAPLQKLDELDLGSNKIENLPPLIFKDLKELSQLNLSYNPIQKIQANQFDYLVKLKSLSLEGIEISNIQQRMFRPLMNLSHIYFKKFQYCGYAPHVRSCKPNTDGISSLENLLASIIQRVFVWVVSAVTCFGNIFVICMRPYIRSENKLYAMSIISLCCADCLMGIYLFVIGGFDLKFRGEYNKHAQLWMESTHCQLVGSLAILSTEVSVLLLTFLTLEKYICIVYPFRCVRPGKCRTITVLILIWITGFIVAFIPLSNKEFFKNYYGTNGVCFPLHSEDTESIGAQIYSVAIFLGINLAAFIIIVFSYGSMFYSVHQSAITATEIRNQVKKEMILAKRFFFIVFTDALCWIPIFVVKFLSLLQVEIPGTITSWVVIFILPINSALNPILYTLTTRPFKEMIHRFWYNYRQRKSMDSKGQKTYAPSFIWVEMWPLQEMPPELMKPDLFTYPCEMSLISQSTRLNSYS

SMILES	activity change, negative = inhibition
COc1ccccc1N1CCN(S(=O)(=O)CCNC(=O)COc2ccc(F)cc2)CC1	8.32% (inactive)
COc1ccc(C(=O)NCC(c2ccc(N(C)C)cc2)N2CCc3ccccc32)c(OC)c1 (stereo unspecified)	-11.3% (inactive)
COc1ccc(-c2nc(CCNC(=O)c3ccc(Br)o3)cs2)cc1	-32.7% (inactive) and -89.7% (active)
Cc1c(NC(=O)Cc2ccccc2)cccc1-c1nc2cccnc2s1	5.77% (inactive)
O=C(Nc1nc(-c2ccco2)c(-c2ccco2)s1)c1ccco1	-61.6% (active)
CCOC(=O)c1ccc(NC(=O)c2c(NCc3cccs3)sc3c2CCCC3)cc1	-24.5% (inactive)
O=C(Nc1ccccc1Cl)/C(Cl)=C(\Cl)S(=O)c1ccccc1 (stereo unspecified)	-106% (active)
CCN(CC)CCN(C(=O)c1ccc2c(c1)CCCC2)c1nc2c(OC)cccc2s1	-18.9% (inactive)
CC(C)c1ccc(NC(=O)c2ccc3c(O)c(S(=O)(=O)c4ccccc4)c(=O)[nH]c3c2)cc1	-14% (inactive)
CCc1ccc(NC(=O)c2sc3nc4c(cc3c2N)CN(CC)CC4)cc1	-24.5% (inactive)
CC(Oc1ccc(Br)cc1)C(=O)NC1CCCCCC1 (stereo unspecified)	-9.73% (inactive)
O=C(CSc1nnc(-c2ccncc2)o1)Nc1cccc(Cl)c1	-1.48% (inactive)
OCc1ccc(-c2ccccc2)c(-c2ccccc2)c1	-64.5% (active)
N/C(=N\OC(=O)c1ccc([N+](=O)[O-])cc1)c1ccccn1	8.07% (inactive)
C#CCOc1ccc(/C=C2/C(=O)ON=C2C)cc1OCC	-2.39% (inactive)
Cc1cc(C)cc(NC(=O)CSc2nc3nccnc3c(=O)n2CCc2c[nH]c3ccccc23)c1	4.86% (inactive)
COc1cc(/C=C/C(N)=O)cc(OC)c1OC	-9.25% (inactive)
Cc1cccc(C)c1NC(=O)c1ccc(N)cc1	14.2% (inactive)
COCC(C)NS(=O)(=O)c1ccc(N2CCCCS2(=O)=O)cc1 (stereo unspecified)	-3.31% (inactive)

SMILES	activity change, negative = inhibition
COc1ccccc1Nc1c2c(nc3ccc(NC(=O)/C=C/c4cc(OC)c(OC)c(OC)c4)cc13)CCCC2	5.51% (inactive)
CC(=O)Nc1cccc(-c2csc(Nc3cccc(C)n3)n2)c1	-62.8% (active)
CN(C(=O)CSc1nnc(NC(=O)Nc2ccccc2)s1)c1ccccc1	-2.91% (inactive)
O=C(NCCN1CCOCC1)c1ccc2c(c1)N(Cc1cccc(Cl)c1)C(=O)c1ccccc1S2(=O)=O	2.8% (inactive)
CC(C)(CCl)C(=O)Nc1ccc(Sc2ccc(F)cc2)cc1	-28.2% (inactive)
COc1ccc(Cn2ccn(Cc3cccc(OC)c3)c(=O)c2=O)cc1	1.35% (inactive)
O=C(CSc1nc2c(c(=O)[nH]1)CN(Cc1ccc(F)cc1)CC2)Nc1ccccc1Cl	-5.69% (inactive)
CN(C)C(=O)COC(=O)c1cccc(S(=O)(=O)N2CC3(C)CC2CC(C)(C)C3)c1 (stereo unspecified)	8.67% (inactive)
CN1CCN(c2oc(-c3ccc(COc4ccc(Cl)cc4)o3)nc2C#N)CC1	-10.5% (inactive)
O=C1/C(=C/c2ccc(F)cc2)SC(=S)N1CCCC(=O)N1CCCCC1CCO (stereo unspecified)	-99.6% (active)
Cc1cccc(CS(=O)(=O)c2ncc(Cl)c(C(=O)Nc3ccc(F)cc3)n2)c1	-95.9% (active)
CCN(C(=O)CSc1nnc(C)n2c1cc1occc12)c1ccccc1	-12.2% (inactive)
Cc1cc(NC(=O)CSCC(=O)NC(C)c2ccccc2)no1 (stereo unspecified)	3.67% (inactive)
CC(C)c1ccc(OCC(=O)N(Cc2ccc(N(C)C)cc2)C2CCS(=O)(=O)C2)cc1 (stereo unspecified)	-31.5% (inactive)
CCN(CC)c1ccc(NS(=O)(=O)c2cc(-c3cc(C)no3)ccc2C)c(C)c1	-32.3% (inactive)
c1ccc2c(NC3C4CC5CC(C4)CC3C5)nc(N3CCOCC3)nc2c1 (stereo unspecified)	-78.7% (active)
Cc1ccc(CN2CCC(CNC(=O)c3cnn(-c4ccccc4Cl)c3C3CCN(C(=O)OC(C)(C)C)CC3)CC2)cc1	-35.3% (inactive)
Cc1nn(-c2ccccc2)c(Cl)c1/C=N/NC(=O)c1nn(C)cc1[N+](=O)[O-]	-8.41% (inactive)
COc1cc(Cl)c(NC(=O)CC(C)S(=O)(=O)c2cc3c(cc2C)NC(=O)CO3)c(OC)c1 (stereo unspecified)	0.439% (inactive)

SMILES	activity change, negative = inhibition
Cc1ccc(Cl)cc1NC(=O)C(C)n1nnc2sc(-c3ccccc3)cc2c1=O (stereo unspecified)	-12.2% (inactive)
Cc1cccc(NC(=O)c2nc(S(=O)(=O)Cc3ccccc3)ncc2Cl)c1	-89.5% (active)
O=c1oc2ccccc2cc1-c1csc(Nc2ccc(O)cc2)n1	-97% (active)
Cn1cccc1/C=C1\SC(=O)N(CC(=O)Nc2ccc(F)cc2)C1=O	-75.7% (active)
CC(=O)OC1=C(C(C)=O)N(Cc2ccccc2)S(=O)(=O)c2ccccc21	-3.88% (inactive)
FC(F)(F)c1cccc(N/N=C/c2ccccc2)c1	6.38% (inactive)
O=C(N/N=C\c1cc2c(cc1Cl)OCO2)c1ccc(Br)s1	5.05% (inactive)
O=C(C1CCC(Cn2c(=O)c3sccc3n(Cc3ccccc3F)c2=O)CC1)N1CCCCC1 (stereo unspecified)	-8.5% (inactive)
COc1ccc2c(c1)Cc1sc(NC(=O)c3ccccc3Br)nc1-2	-16.9% (inactive)
O=C(CCN1CCN(C/C=C/c2ccccc2)CC1)Nc1ccccc1Cl	3.3% (inactive)
CCOc1ccc(-c2nc(N)ncc2-c2ccccc2OC)c(O)c1	-16% (inactive)
Cc1ccc(-c2nc3ccccn3c2Nc2c(C)cccc2C)o1	-10.4% (inactive)
COc1ccc(N2CCN(C(=O)C3CCCN(C(=O)c4cc5sccc5n4C)C3)CC2)cc1 (stereo unspecified)	-23.3% (inactive)
Cc1c(Cl)cccc1-c1ccc(CNCCCSc2nnnn2C)o1	-6.68% (inactive)
OCC(CO)(CO)NCc1ccc(-c2ccccc2)cc1	-7.18% (inactive)
CCc1nc(-c2cc(S(=O)(=O)N3CCN(c4ccc(OC)cc4)CC3)ccc2OC)no1	0.921% (inactive)
CSc1ccccc1-c1nnc(NC(=O)c2ccc3c(c2)OCCO3)o1	23.7% (inactive)
O=C1C=C(c2ccc(Cl)cc2)C(=O)N1Nc1ccccc1	-62.4% (active)
